HCV inhibitor – inhibitors of hepatitis C virus infection. Huh7.5.1 HCVcc-Cre infection, luciferase reporter, 44 h. Potency, µM (doses to about 41.8 µM), inactives show at the top dose activity change, negative = inhibition, usual class: inhibitors. 340,000 tested, 3.4% active
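A cell-based infection assay in which seeded cells (1,000 per well) receive test compound after 4 h, are inoculated with HCVcc-Cre at approximately 0.5 moi, and are incubated 44 h before luminescence detection.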
Pf growth 48h – P. falciparum growth inhibition at 48 hours (one generation); P. falciparum luciferase growth in erythrocytes, 48 h; Potency, µM (doses to about 28.7 µM), for inactives: top-dose activity change, negative = inhibition, hits mostly inhibitors; 310,000 tested, 5.9% active
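Compounds are pin-transferred into medium, infected erythrocytes (2% hematocrit, 0.1% parasitemia final) are added, and plates sit one parasite generation at 37 C in 5% CO2. Detection reagent is then added and luminescence measured.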
Pf growth 96h – P. falciparum growth inhibition at 96 hour, primary screen for plastid delayed-death inhibitors; P. falciparum luciferase reporter growth, 96 h; Potency, µM (titrated, usually from 28.7 µM), for the others: at the highest dose activity change, negative = inhibition, most hits filed as inhibitors; 320,000 tested, 6.9% active; AID 504834
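Infected RBCs, 2% Hct / 0.05% parasitemia final; luciferase-reporter P. falciparum; cpd 96 h, 37 C, 5% CO2; luciferase detection reagent; luminescence.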
AMA1 RON2 block – disrupts binding of P. falciparum AMA1 to RON2. Potency, µM (top dose mostly 58.2 µM), without a hit: at the highest dose activity change, negative = inhibition, usual class: inhibitors. 360,000 tested, 0.2% active. AID 720542. AlphaScreen AMA1-biotinylated RON2 peptide binding;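 also: 0% = vehicle wells and -100% = peptide control; nearly all actives have a fitted effect of over 45% in size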
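AMA1 (3D7) with his tag at 25 nM final met compounds first, then biotinylated RON2 peptide at 25 nM; detection used donor plus acceptor beads, 10 µg/mL apiece, read by AlphaScreen after 30 min at room temperature.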
* hit, by the source's call; u = inconclusive; x = no result shown; ! = a repeat was not active. In the library only some 11% were active in any assay of this set; here they are far more common. Calls follow the shape of the dose curve; as a rule, active = well fitted curve in the direction sought with a large enough effect; inconclusive = small, poorly fitted or top-dose-only effect, or another doubt; inactive = no such curve, though single readings can be large; an effect the other way counts as inactive or inconclusive. Unless noted, % is scaled to controls: 0 for no effect and ±100 for the full control effect; potency is read from the fitted curve at half-maximal effect.

SMILES	HCV inhibitor	Pf growth 48h	Pf growth 96h	AMA1 RON2 block
COc1ccc(C2C3=C(CC(C)(C)CC3=O)Oc3ncn(CCCn4ccnc4)c(=N)c32)cc1 (stereo unspecified)	9.1%	9.28µM*	5.22µM*	-5.9%
O=C(COC(=O)c1ccc[nH]c1=O)NC1CCCCC1	7.8%	7.8%	7.7%	-1.4%
CCC(=O)N(c1ccc(C(=O)O)cc1)c1nc(-c2ccc(OC)cc2)c(C)s1	4.0%	u	-0.7%	-2.9%
Cc1cccc(NC(=O)c2cc(-c3ccc(C)c(C)c3O)n[nH]2)c1	u	44.4%	56.6%	101.0%
CN(CC(=O)Nc1ccc(S(=O)(=O)N2CCCC2)cc1)Cc1cccc(Cl)c1Cl	-17.4%	-28.3%	9.28µM*	-6.9%
Fc1ccc(Nc2nc(N3CCOCC3)nc(N3CCOCC3)n2)cc1	-28.6%	-14.1%	13.1µM*	2.7%
CCn1c(NCc2ccccc2NS(=O)(=O)c2ccc(C)cc2)nc2ccccc21	14.1µM*	-19.6%	71.2%	-5.0%
CCOc1ccc(Cl)cc1/C=N/NC(N)=O	14.1µM*	30.3%	25.7%	2.1%
COc1cc(C(=O)Nc2ccc(N3CCCS3(=O)=O)cc2)c([N+](=O)[O-])cc1OC	-14.7%	0.8%	7.7%	3.3%
COc1ccc(C2c3[nH]c4ccccc4c3CCN2C(=O)c2cc3ncccn3n2)c(F)c1 (stereo unspecified)	u	13.1µM*	48.5%	u
CCOC(=O)Nc1ccc2c(c1)N(C(=O)CCN1CCOCC1)c1ccccc1S2	u	14.7µM*!	u	-4.9%
COC(=O)CSc1nnc2n1C(C)(C)Cc1ccccc1-2	u	1.4%	14.2%	8.0%
FC(F)Sc1ccc(NC(=S)NC2CCCCC2)cc1	u	x	u	0.0%
CC(=O)N1CCc2cc(S(=O)(=O)NCCC(=O)Nc3cccc(C)c3C)ccc21	4.1%	u	3.7µM*	20.0%
COc1ccc(OC)c(S(=O)(=O)NC(N)=NCCc2ccccc2OC)c1	x	4.0%	-18.9%	x
Cc1cc(C)c(S(=O)(=O)/N=C2/C=C(Sc3ncn[nH]3)C(=O)c3ccccc32)cc1C	u	1.65µM*	10.4µM*	-26.1%
CCn1cc(S(=O)(=O)NCc2ccc3c(c2)OCO3)cn1	16.4%	21.7%	11.7µM*	5.6%
COCCN1C(=O)N[C@@H](c2cccs2)C(C(C)=O)=C1C	6.8%	x	x	-16.4%
N#C/C(=C\c1cccnc1)C(=O)Nc1ccc(O)cc1F	5.9%	1.0%	3.3%	-2.0%
Cn1c(O)c(N=NC(N)=S)c2ccccc21	x	u	12µM*	x
CCc1nnc(NC(=O)c2ccc(S(=O)(=O)N3CCc4ccccc4C3)cc2)s1	9.0%	-5.6%	27.4%	1.1%
Cc1cccc(Nc2nc(OCC#N)nc(N(C)C)n2)c1	-5.5%	-179.3%	11.7µM*	10.4%
O=C(NCCCNC(=O)c1ccccc1F)c1ccco1	13.0%	14.7%	20.2%	-0.8%
CCCC(=O)NC(c1ccc2c(c1)OCO2)c1cc(Cl)c2cccnc2c1O (stereo unspecified)	1.12µM*	u	-2.2%	32.9%
CCCCCCCCN1C(=O)[C@H](CC(=O)N2CCSCC2)C[C@@]2(C(=O)OCC)CCCC=C12	x	x	x	-4.8%
SMILES	HCV inhibitor	Pf growth 48h	Pf growth 96h	AMA1 RON2 block
CC(/C=C/c1ccccc1)=N\NC(=O)Cn1cncn1	9.7%	8.2%	-0.6%	5.3%
CN(C(=O)COC(=O)CCCN1C(=O)c2cccc3cccc(c23)C1=O)C1CCS(=O)(=O)C1 (stereo unspecified)	6.7%	-0.3%	16.0%	-5.8%
Cc1noc(C)c1CSc1nc2sc(C)c(C)c2c(=O)n1C1CCCC1	u	4.15µM*	x	-17.4%
Clc1ccc(Cn2ncc3c(N4CCN(c5ccccc5)CC4)ncnc32)cc1	x	x	x	16.6%
Cc1sc(NC(=O)c2ccco2)c(C(Nc2ccccn2)c2ccccc2)c1C (stereo unspecified)	14.1µM*	u	u	-19.4%
Cc1nnc(NC(=O)c2nc(S(=O)(=O)Cc3ccccc3)ncc2Cl)s1	10µM*	1.1%	-10.2%	60.0%
CCc1ccc2nc(NC3=NCN(CCN4CCOCC4)CN3)nc(C)c2c1	x	-57.1%	7.4%	x
COc1ccc(/C(O)=C2/C(=O)C(=O)N(CCN3CCNCC3)C2c2cccc([N+](=O)[O-])c2)cc1 (stereo unspecified)	22.4%	-2.6%	u	0.9%
O=C(Nc1ccccc1C(=O)N1CCCCC1)c1cc(F)c(F)cc1Cl	-15.1%	-12.2%	101.0%	2.9%
O=C(NCc1ccco1)/C(=C/c1cccc(C(F)(F)F)c1)c1nc2ccccc2[nH]1	15.8µM*	u	u	34.0%
N#C/C(=C(/O)c1ccc(Cl)cc1)c1nc2ccccc2[nH]1	5.6%	22.6%	9.9%	37.1%
COc1cccc(C(Nc2ccccn2)c2c(NC(=O)c3ccco3)sc(C)c2C)c1 (stereo unspecified)	u	8.28µM*	u	-25.4%
O=C(CC12CC3CC(CC(C3)C1)C2)N/N=C/c1ccc([N+](=O)[O-])o1	u	5.22µM*	71.1%	38.5%
O=C1C=C(Nc2ccc(Cl)cc2)CC(c2ccco2)C1 (stereo unspecified)	u	9.28µM*	u	5.2%
CC1(C)CC(=O)C2=C(C1)Oc1ncn(Cc3ccco3)c(=N)c1C2c1ccccc1 (stereo unspecified)	u	u	6.57µM*	-16.8%
CC(=O)Nc1ccc(C(=O)COC(=O)c2cccs2)c(F)c1	9.1%	-10.8%	-8.4%	3.1%
C/C(=N/NC(=O)CNC(=O)COc1ccccc1)c1ccc(Cl)cc1	-6.2%	18.7%	27.4%	1.0%
CCOCCn1c(CN2CCN(C)CC2)nc2c1c(=O)n(C)c(=O)n2C	21.5%	0.2%	25.1%	11.4%
CC(Sc1ncnc2sc(-c3ccccc3)cc12)C(=O)NCC1CCCO1 (stereo unspecified)	u	u	u	-6.9%
Cc1nn(CC(=O)NC(=O)c2ccccc2)c(C)c1[N+](=O)[O-]	13.8%	12.3%	-5.1%	0.0%
COc1ccc(C=C2C(=O)c3ccccc3C2=O)cc1O	3.8%	2.0%	11.7µM*	-21.7%
COc1ccc(CNC(=O)CCS(=O)(=O)c2ccc3c(c2)oc(=O)n3C)cc1	11.7%	14.2%	8.28µM*	5.8%
O=C(c1ccc([N+](=O)[O-])cc1)N(Cc1ccccc1)Cc1ccccc1	u	x	x	-26.4%
Cc1nnc(NC(=O)NC(C)N2C(=O)C3C4C=CC(C4)C3C2=O)s1 (stereo unspecified)	12.0%	2.62µM*	-25.8%	-4.6%
COc1ccc(S(=O)(=O)NNC(=O)C23CC4CC(CC(C4)C2)C3)cc1[N+](=O)[O-]	7.8%	18.7%	-1.6%	5.0%

Screening results as filed in PubChem BioAssay.
